Consider 65 compounds from PubChem BioAssay AID1347076 (National Center for Advancing Translational Sciences (NCATS), 2019).

Out of some 400,000 compounds screened, about 13,000 (3.2%) were called active. About 18% were inconclusive and are not listed. The call rests on the fitted dose curve; in most records, active means well fitted cell-killing curve with a large enough effect; inconclusive means small, poorly fitted or top-dose-only effect, or effect the other way; inactive means flat fitted curve, though single readings scatter. What follows is part of a selection rich in actives, with near analogues and random picks from the rest. Where a call stands in place of a potency, no number is given.
Potency means the concentration at half of the fitted maximal effect.

The nature of the test: qHTS assay for MDR1-selective chemotherapeutics: Primary screen using the drug-selected MDR subline cells KB-V1. Further: nearly all actives have a fitted effect of over 60% in size. The conditions noted are these: KB-V1 MDR cells viability, CellTiter-Glo, 72 h; series mostly up to 46.1 µM. The method, boiled down: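 Drug-selected KB-V1 cells, grown in DMEM lacking phenol red with 10% FBS, receive compound titrations; after three days at 37 degrees C, surviving cell ATP is quantified by CellTiter-Glo luminescence and responses normalized and curve-fitted.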
On the technique in general: qHTS replaces the single test concentration by a dilution series.
Consider `O=S(=O)(c1ccc(SCc2ccccc2)nc1)N1CCCCCC1`, for which the Potency entry was “inactive”.
Next, `Cc1ccc(C)c(N2CCN(C(=O)C3CCC(CNS(=O)(=O)c4cccs4)CC3)CC2)c1` (stereo not given): “inactive”.
Take `Cc1cc(C(=O)Nc2nnc(C3CC3)s2)c(C)s1`: the Potency result was “inactive”.
Next, `Cc1cccc(-n2c(SCC(N)=O)nc3c(oc4ccccc43)c2=O)c1`: “inactive”; `O=C(Nc1cccc(-c2nc3ccccc3o2)c1)c1cccc(Br)c1`: “inactive”.
Next, `C[C@H]1Cn2cnc(C(=O)N[C@@H](Cc3c[nH]c4ccccc34)C(=O)OC(C)(C)C)c2C(=O)N1`: “inactive”.
Next, `O=C1c2ccccc2C(=O)N1CCCc1nc(-c2ccccc2)no1`: 18.4 µM (active); `Nc1nc2ncccn2c1-c1ccccc1`: “inactive”; `CCOC(=O)[C@]12CCCC=C1N(Cc1cccc3ccccc13)C(=O)[C@H](CC(=O)NCC13CC4CC(CC(C4)C1)C3)C2`: “inactive”.
For `COc1ccc(C(=O)Nc2ncc3c(n2)-c2ccccc2CC3)cc1`, the Potency was 13 µM (active).
Next, `COc1ccc(CCNC(=O)c2cc3sccc3n2C)cc1OC`: 20.6 µM (active).
Next, `CCOc1ccc(NC(=O)Nc2ccc(N(C)C(C)=O)cc2)cc1`: “inactive”.
Next, `COc1ccccc1-n1c(SCC(=O)Nc2ccc(Cl)cc2)nc(O)c(Cc2ccccc2)c1=O`: “inactive”.
Regarding `O=c1oc(/C=C/c2ccccc2)nc2ccccc12`, the Potency result is “inactive”.
Next, `O=C(OCc1cc(=O)n2nc(C3CC3)sc2n1)c1ccccc1Cl`: “inactive”.
For the compound `C[C@H]1CN([C@@H](C)CO)C(=O)CCCn2cc(nn2)CO[C@@H]1CN(C)S(=O)(=O)c1ccc(-n2cccn2)cc1`, the Potency entry is “inactive”.
Regarding `CSc1ccc(S(=O)(=O)N2CCC(C(=O)NCCc3ccccc3)CC2)cc1`, the Potency result was “inactive”.
Next, `CC1(C(=O)NCc2ccc3c(c2)OCO3)CCN1C(=O)Cc1cccs1` (stereo not given): “inactive”.
Next, `COc1cc(C(=O)OC(C)C(=O)NCC2CCCCC2)cc(NC(=O)c2ccco2)c1OC` (stereo not given): 20.6 µM (active).
Next, `Cc1ccc(O)c(NC(=O)c2cc(-c3ccc(F)cc3)no2)c1`: “inactive”; `Cn1c(=O)c2c(nc(NCCc3ccccc3)n2Cc2ccccc2Br)n(C)c1=O`: “inactive”.
On to `CC1=C(C(=O)N2CCOCC2)CC(CC(=O)NCc2cccc3ccccc23)C(=O)N1CCC1=CCCCC1` (stereo not given), for which the Potency result is “inactive”.
Next, `O=c1c([N+](=O)[O-])cc(C(F)(F)F)cn1Cc1cccc(Cl)c1`: 18.4 µM (active); `CCc1ccccc1NC(=O)N1CCN(C(=O)c2nsc3ccccc23)CC1`: “inactive”; `O=C(Nc1nnc(C2CC2)s1)c1cc(Cl)sc1Cl`: “inactive”.
Next, `CCCCNC(=O)C1CCCN(c2nnc(C)c3c(C)n(-c4ccc(Cl)cc4)nc23)C1` (stereo not given): “inactive”.
`CN(C(=O)COc1ncnc2c1cnn2-c1ccccc1)C1CCCCC1`: the Potency was 9.2 µM (active).
Next, `O=C(COc1ccc2oc3c(c2c1)CCCC3)Nc1ccccn1`: “inactive”.
Next, `CCCCN1CC(C)(C)[C@H](CC(=O)Nc2ccc(Br)cc2)C1=O`: “inactive”; `O=C(Nc1cccc2c1CCCC2)C1CCN(C(=O)NC2CCCCC2)CC1`: 13 µM (active).
For `C[C@@H]1CN([C@H](C)CO)C(=O)c2cc(Br)cnc2O[C@@H]1CN(C)Cc1cncnc1`, the Potency result is “inactive”.
Next, `CSc1ccc(CN2CCC2(C)C(=O)Nc2ccc(C)c(O)c2)cc1` (stereo not given): “inactive”; `CN(C)C(CNC(=O)c1cc2ccccc2o1)c1ccccc1` (stereo not given): 16.4 µM (active); `COc1ccc(N(CC(=O)NCCc2ccc(Cl)cc2)S(=O)(=O)c2c(C)nn(C)c2C)cc1`: “inactive”.
Next, `COc1cc(CN2CCCN(C)CC2)c([N+](=O)[O-])cc1OC`: “inactive”.
Next, `COc1ccc(CCNC(=O)Cn2c(=O)n(-c3ccccc3)c(=O)c3c(C)c(C)sc32)cc1OC`: “inactive”; `COc1ccc(NCc2nnc(SCc3ccccc3)n2-c2ccc(OC)cc2)cc1`: 8.2 µM (active).
Regarding `COC(C(=O)Nc1ccc(C(C)=O)cc1)c1ccccc1` (stereo not given), the Potency result was “inactive”.
Next, `c1ccc(Cc2c(-c3ccco3)nc3c4ccccc4ccn23)cc1`: “inactive”; `O=C(Nc1ccc(-c2nc3ccccc3[nH]2)cc1)c1ccncc1`: “inactive”; `Oc1c(CN2CCCC2)cc(COCc2ccccc2)c2cccnc12`: 20.6 µM (active).
On to `COc1cccc(C(=O)Nc2nnc(S(=O)(=O)N(C)c3ccccc3)s2)c1`, for which the Potency entry was “inactive”.
Next, `Cc1cccc(S(=O)(=O)N(C)C[C@@H]2OCc3cnnn3CCCC(=O)N([C@H](C)CO)C[C@@H]2C)c1`: “inactive”; `CCOc1ccccc1CNS(=O)(=O)c1cc(-c2cc(C)no2)ccc1C`: “inactive”; `O=C(c1ccc2c(c1)N(Cc1ccccc1F)C(=O)c1ccccc1S2(=O)=O)N1CCOCC1`: “inactive”.
Next, `CCC1=NN(C(=O)Cc2ccc([N+](=O)[O-])cc2)C(O)(c2ccc(Br)cc2)C1` (stereo not given): 13 µM (active); `COc1ccc(/C=C(\NC(=O)c2ccc(OC)c(OC)c2)C(=O)NCCc2c[nH]c3ccccc23)cc1`: “inactive”.
Next, `COc1ccccc1N=Cc1c(O)c2ccccc2oc1=O`: “inactive”; `O=C(NCc1ccccc1)C1c2ccccc2OCC(=O)N1C1CC1` (stereo not given): “inactive”; `O=C(C1CC1)N1CCN=C1SCc1ccc(Cl)cc1`: “inactive”.
As to `Nc1ccc(/C=C/c2ccnc3ccccc23)c([N+](=O)[O-])c1`, the Potency result is “inactive”.
Next, `COC(=O)[C@@]1(Cc2ccc(F)cc2)[C@H]2c3cc(C(=O)N(C)C)n(CCc4c[nH]c5ccc(OC)cc45)c3C[C@H]2CN1C(=O)c1ccccc1`: 18.4 µM (active); `O=S(=O)(c1cccs1)N1CCc2ccccc2C1`: “inactive”.
Next, `CCOc1ccc(NS(=O)(=O)c2ccc(C(=O)NCC3CCCO3)cc2)cc1` (stereo not given): “inactive”; `CCCSc1nc2sc3c(c2c(=O)n1-c1cccc(Br)c1)CC(C)(C)OC3`: “inactive”.
For the compound `CC(C)CCC(=O)Nc1cc(S(=O)(=O)N2CCOCC2)ccc1N1CCCC1`, the Potency entry is “inactive”.
Next, `CN(C)c1ccc(C=Nc2ccc(/C=C/c3ccnc4ccccc34)cc2)cc1`: “inactive”; `COC(=O)c1ccc(Cn2c(SCC(=O)N(C)c3ccccc3)nc3ccccc32)cc1`: “inactive”; `Cc1ccccc1-c1nc(SCC(=O)N(C)c2ccccc2)c2c(=O)n(C)c(=O)n(C)c2n1`: “inactive”.
Next, `CSc1nc(-c2ccccc2)nc(C(Cl)Cl)n1`: 11.6 µM (active); `CCc1ccc(S(=O)(=O)Nc2cc3c(C(=O)OCc4ccccc4)c(C)oc3c3ccccc23)cc1`: “inactive”; `O=C(c1cc(Cl)cc(Cl)c1)N1CCC(=O)N(C(COCc2ccccc2)Cc2ccccc2)CC1` (stereo not given): “inactive”.
As for `CCNC(=O)C1(C)CCN(C(=O)c2ccccc2)C1` (stereo not given), the Potency result is “inactive”.
Next, `CC1(C)CN(Cc2cccnc2)C(=O)[C@H]1CC(=O)Nc1ccc(Br)cc1`: “inactive”; `COc1ccc(N2C(=O)CS(=O)(=O)C23C(=O)N(Cc2ccc(C)cc2)c2ccccc23)cc1Cl` (stereo not given): “inactive”.
